PMC8384837, “Expanding the binding specificity for RNA recognition by a PUF domain”

What was measured:
Experiment in all cases: yeast three-hybrid, YBZ-1, SC-Leu-His + 0.5 mM 3-AT, 4 days
Settings in all cases: tags: N-Gal4 AD-HA kept; label: inside an RPR1-promoter hybrid RNA with tandem MS2 sites; ssRNA
PUM1 PUF domain R8-KYV = PUM1 PUF domain R8-KYV (Homo sapiens, UniProt Q14671 828-1176, N1122K;Q1126V)
Summary of the method: (§1)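 Each repeat of the Pumilio-1 PUF domain was randomized at its three base-contacting residues, and these libraries were co-expressed from a centromeric plasmid with matching RNA elements in strain YBZ-1. After four days on SC-Leu (input) or SC-Leu-His + 0.5 mM 3-AT (selection), the repeat regions were PCR-amplified and Illumina-sequenced. The interaction score compares variant frequency between input and selection as a log change, computed in log2 with a pseudocount of 1 for absent variants.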

PUM1 PUF domain R8-EWR = PUM1 PUF domain R8-EWR (Homo sapiens, UniProt Q14671 828-1176, N1122E;Y1123W;Q1126R)
Summary of the method: as §1

PUM1 PUF domain R4-MNR = PUM1 PUF domain R4-MNR (Homo sapiens, UniProt Q14671 828-1176, N971M;H972N;Q975R)
Summary of the method: as §1

PUM1 PUF domain R4-PYE = PUM1 PUF domain R4-PYE (Homo sapiens, UniProt Q14671 828-1176, N971P;H972Y;Q975E)
Summary of the method: as §1

PUM1 PUF domain R4-FGC = PUM1 PUF domain R4-FGC (Homo sapiens, UniProt Q14671 828-1176, N971F;H972G;Q975C)
Summary of the method: as §1

PUM1 PUF domain R2-SWW = PUM1 PUF domain R2-SWW (Homo sapiens, UniProt Q14671 828-1176, N899S;Y900W;Q903W)
Summary of the method: as §1

PUM1 PUF domain R5-LYE = PUM1 PUF domain R5-LYE (Homo sapiens, UniProt Q14671 828-1176, C1007L;R1008Y;Q1011E)
Summary of the method: as §1

PUM1 PUF domain R6-GWM = molecular target: T1, PUM1 PUF domain R6-GWM (Homo sapiens, UniProt Q14671 828-1176, N1043G;Y1044W;Q1047M)
T1 sequence: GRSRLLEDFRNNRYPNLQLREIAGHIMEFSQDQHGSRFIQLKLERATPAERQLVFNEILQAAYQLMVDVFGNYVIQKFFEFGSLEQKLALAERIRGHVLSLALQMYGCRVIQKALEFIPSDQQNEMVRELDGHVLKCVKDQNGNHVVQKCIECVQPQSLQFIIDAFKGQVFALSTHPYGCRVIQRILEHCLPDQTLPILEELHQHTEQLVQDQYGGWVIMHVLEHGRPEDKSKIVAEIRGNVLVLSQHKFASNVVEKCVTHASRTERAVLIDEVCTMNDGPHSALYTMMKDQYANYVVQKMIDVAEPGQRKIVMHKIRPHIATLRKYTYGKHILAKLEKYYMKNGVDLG
Summary of the method: as §1

PUM1 PUF domain R5-RYG = PUM1 PUF domain R5-RYG (Homo sapiens, UniProt Q14671 828-1176, C1007R;R1008Y;Q1011G)
Summary of the method: as §1

PUM1 PUF domain R3-FFL = PUM1 PUF domain R3-FFL (Homo sapiens, UniProt Q14671 828-1176, C935F;R936F;Q939L)
Summary of the method: as §1

PUM1 PUF domain R3-MRA = PUM1 PUF domain R3-MRA (Homo sapiens, UniProt Q14671 828-1176, C935M;Q939A)
Summary of the method: as §1

PUM1 PUF domain R3-RAC = PUM1 PUF domain R3-RAC (Homo sapiens, UniProt Q14671 828-1176, C935R;R936A;Q939C)
Summary of the method: as §1

PUM1 PUF domain R3-RCR = PUM1 PUF domain R3-RCR (Homo sapiens, UniProt Q14671 828-1176, C935R;R936C;Q939R)
Summary of the method: as §1

PUM1 PUF domain R5-SGK = PUM1 PUF domain R5-SGK (Homo sapiens, UniProt Q14671 828-1176, C1007S;R1008G;Q1011K)
Summary of the method: as §1

PUM1 PUF domain R5-KSR = PUM1 PUF domain R5-KSR (Homo sapiens, UniProt Q14671 828-1176, C1007K;R1008S;Q1011R)
Summary of the method: as §1

PUM1 PUF domain R5-QKA = PUM1 PUF domain R5-QKA (Homo sapiens, UniProt Q14671 828-1176, C1007Q;R1008K;Q1011A)
Summary of the method: as §1

PUM1 PUF domain R5-KRF = PUM1 PUF domain R5-KRF (Homo sapiens, UniProt Q14671 828-1176, C1007K;Q1011F)
Summary of the method: as §1

PUM1 PUF domain R5-KGT = PUM1 PUF domain R5-KGT (Homo sapiens, UniProt Q14671 828-1176, C1007K;R1008G;Q1011T)
Summary of the method: as §1

PUM1 PUF domain R5-GYL = PUM1 PUF domain R5-GYL (Homo sapiens, UniProt Q14671 828-1176, C1007G;R1008Y;Q1011L)
Summary of the method: as §1

PUM1 PUF domain R5-WHR = PUM1 PUF domain R5-WHR (Homo sapiens, UniProt Q14671 828-1176, C1007W;R1008H;Q1011R)
Summary of the method: as §1

## GGCUAGAACUAGUGGAUCCCCCGGCGCCCGGCGGCUCGAGCCCGGGUAAGCGUAAAUAGUCUGCAUGCCGCCGGGCGCCAUGCCUGCAGGUCGACUCUAGAAAACAUG
PUM1 PUF domain R8-KYV
  binding signal: 2.16 log2 enrichment (interaction score)
PUM1 PUF domain R8-EWR
  binding signal: 2.45 log2 enrichment (interaction score)

## GGCUAGAACUAGUGGAUCCCCCGGCGCCCGGCGGCUCGAGCCCGGGUAAGUGUAUAUAGUCUGCAUGCCGCCGGGCGCCAUGCCUGCAGGUCGACUCUAGAAAACAUG
PUM1 PUF domain R4-MNR
  binding signal: 4.01 log2 enrichment (interaction score)
PUM1 PUF domain R4-PYE
  binding signal: 4.08 log2 enrichment (interaction score)
PUM1 PUF domain R4-FGC
  binding signal: 3.05 log2 enrichment (interaction score)

## GGCUAGAACUAGUGGAUCCCCCGGCGCCCGGCGGCUCGAGCCCGGGUAAGUGUAAAAAGUCUGCAUGCCGCCGGGCGCCAUGCCUGCAGGUCGACUCUAGAAAACAUG
PUM1 PUF domain R2-SWW
  binding signal: 3.5 log2 enrichment (interaction score)

## GGCUAGAACUAGUGGAUCCCCCGGCGCCCGGCGGCUCGAGCCCGGGUAAGUGUAAAUAGUCUGCAUGCCGCCGGGCGCCAUGCCUGCAGGUCGACUCUAGAAAACAUG
PUM1 PUF domain R8-KYV
  binding signal: 2.77 log2 enrichment (interaction score)
PUM1 PUF domain R5-LYE
  binding signal: 3.07 log2 enrichment (interaction score)
PUM1 PUF domain R8-EWR
  binding signal: 1.16 log2 enrichment (interaction score)
PUM1 PUF domain R6-GWM
  binding signal: 2.52 log2 enrichment (interaction score)
PUM1 PUF domain R5-RYG
  binding signal: 2.94 log2 enrichment (interaction score)
PUM1 PUF domain R4-FGC
  binding signal: 1 log2 enrichment (interaction score)
PUM1 PUF domain R3-FFL
  binding signal: 3.27 log2 enrichment (interaction score)

## GGCUAGAACUAGUGGAUCCCCCGGCGCCCGGCGGCUCGAGCCCGGGUAAGGGUAAAUAGUCUGCAUGCCGCCGGGCGCCAUGCCUGCAGGUCGACUCUAGAAAACAUG
PUM1 PUF domain R8-KYV
  binding signal: 3.44 log2 enrichment (interaction score)

## GGCUAGAACUAGUGGAUCCCCCGGCGCCCGGCGGCUCGAGCCCGGGUAAGUGUACAUAGUCUGCAUGCCGCCGGGCGCCAUGCCUGCAGGUCGACUCUAGAAAACAUG
PUM1 PUF domain R4-MNR
  binding signal: 3.28 log2 enrichment (interaction score)
PUM1 PUF domain R4-PYE
  binding signal: 0.65 log2 enrichment (interaction score)
PUM1 PUF domain R4-FGC
  binding signal: 0.93 log2 enrichment (interaction score)

## GGCUAGAACUAGUGGAUCCCCCGGCGCCCGGCGGCUCGAGCCCGGGUAAGUGUAAUUAGUCUGCAUGCCGCCGGGCGCCAUGCCUGCAGGUCGACUCUAGAAAACAUG
PUM1 PUF domain R3-MRA
  binding signal: 2.68 log2 enrichment (interaction score)
PUM1 PUF domain R3-RAC
  binding signal: 4.24 log2 enrichment (interaction score)
PUM1 PUF domain R3-RCR
  binding signal: 2.77 log2 enrichment (interaction score)

## GGCUAGAACUAGUGGAUCCCCCGGCGCCCGGCGGCUCGAGCCCGGGUAAGUGUCAAUAGUCUGCAUGCCGCCGGGCGCCAUGCCUGCAGGUCGACUCUAGAAAACAUG
PUM1 PUF domain R5-SGK
  binding signal: 0.9 log2 enrichment (interaction score)
PUM1 PUF domain R5-KSR
  binding signal: 4.35 log2 enrichment (interaction score)
PUM1 PUF domain R5-QKA
  binding signal: 2.79 log2 enrichment (interaction score)
PUM1 PUF domain R5-KRF
  binding signal: 2.59 log2 enrichment (interaction score)
PUM1 PUF domain R5-RYG
  binding signal: 5.09 log2 enrichment (interaction score)
PUM1 PUF domain R5-KGT
  binding signal: 2.31 log2 enrichment (interaction score)
PUM1 PUF domain R5-GYL
  binding signal: 0.48 log2 enrichment (interaction score)
PUM1 PUF domain R5-WHR
  binding signal: 3.55 log2 enrichment (interaction score)

## GGCUAGAACUAGUGGAUCCCCCGGCGCCCGGCGGCUCGAGCCCGGGUAAGUGUUAAUAGUCUGCAUGCCGCCGGGCGCCAUGCCUGCAGGUCGACUCUAGAAAACAUG
PUM1 PUF domain R5-SGK
  binding signal: 2.15 log2 enrichment (interaction score)
PUM1 PUF domain R5-KSR
  binding signal: 2.77 log2 enrichment (interaction score)
PUM1 PUF domain R5-KGT
  binding signal: 2.93 log2 enrichment (interaction score)
PUM1 PUF domain R5-GYL
  binding signal: 7.41 log2 enrichment (interaction score)
PUM1 PUF domain R5-WHR
  binding signal: 4.76 log2 enrichment (interaction score)

## GGCUAGAACUAGUGGAUCCCCCGGCGCCCGGCGGCUCGAGCCCGGGUAAGUGUAAGUAGUCUGCAUGCCGCCGGGCGCCAUGCCUGCAGGUCGACUCUAGAAAACAUG
PUM1 PUF domain R3-MRA
  binding signal: 5.2 log2 enrichment (interaction score)
